The record followed here is ChEMBL document CHEMBL3988442, “University of Dundee, Small-Polar-MMV Screening Library” (2021).

Screen size: about 48,000 compounds; about 13,000 (27%) showed an effect of 50% or more. This is one part of the list.

The subject of the assay is Wolbachia pipientis. The assay is described as follows: Anti-Wolbachia Cell-Based Screen. It counts as functional. Further details: scale not given: in the data most compounds retested in dose-response had high values. As to conditions: 5 µM.
Take `N#CCCCOc1cccc(CN2CCCC2c2ccc[nH]2)c1` (stereo unspecified): the “Percent Effect” value is -9.513%. The value for `Cc1cc(CC(C)Nc2nc(-c3cccnc3)nc3c2CNC3)[nH]n1` (stereo unspecified) was -2.115%; that for `CC1CCN(CCNC(=O)c2ccn(-c3ccccc3)n2)CC1` was 84.83%; that for `COc1ccc(-c2cc(C[C@@H]3C[C@H](N(C)C)C3(C)C)no2)cc1` was 1.876%.

In the case of `CNC(=O)c1cnc(/C=C/c2ccc(O)c(OC)c2)s1`, the “Percent Effect” value is recorded as 0.2416%. Consider `CC1CCN(CCCNS(=O)(=O)c2cc(F)cc(F)c2)CC1.Cl`, for which the “Percent Effect” value is -12.88%. On to `COc1ncc(-c2ccc(O)cc2)c(OC)n1`, for which the “Percent Effect” value is on record as 83.6%. Consider `CCS(=O)(=O)c1ccc(N2CCC(NC(=O)C3CCCCC3)CC2)cc1`, for which the “Percent Effect” value was 14.13%. Regarding `CN(C)C(=O)[C@@H]1CCO[C@@H]2CCN(Cc3ccccc3)C[C@@H]21.O=C(O)C(F)(F)F`, the “Percent Effect” value is recorded as -6.959%. The value for `CC(C)(C)OC(=O)NCC1CCCCN1Cc1ccccn1` (stereo unspecified) was 1.475%; that for `CC(C)Oc1ccc(CNC(=O)c2cc(C(N)=O)cs2)cc1F` was -0.429%.

Regarding `Cc1c(C(=O)N2CCC3(CCC(=O)N(CCN(C)C)C3)CC2)ccn1C`, the “Percent Effect” value is 2.177%. The value for `Cc1cc(CN2CCC(CNC(=O)c3nccc4ccccc34)C2)[nH]n1` (stereo unspecified) was 5.129%; that for `O=C(c1cccnc1N1CCCC1)N1CCOC(c2ccccc2)C1` (stereo unspecified) was 5.885%. Turning to `O=C1CO[C@H]2CN(Cc3ccc(C(F)(F)F)cc3)C[C@H]2N1`, the “Percent Effect” value was -16.85%. The value for `CNC(=O)COc1ccc(CNc2cncc(-n3cccn3)n2)cc1` was 94.6%; that for `O=C1CCCc2cc(-c3csc(CCN4CCOC4=O)n3)ccc2N1` was 2.984%; that for `CN(C)C(=O)N1CC2(CCNCC2)c2cc(Cl)ccc21.Cl` was -23.53%. On to `CCNC(=O)[C@@H]1C[C@H](N)CN1c1cc(C(F)(F)F)nc(N2CCCC2)n1`, for which the “Percent Effect” value turned out to be -17.39%. For the compound `CCc1nc(C)c(-c2nccn2CC2CC(=O)N(CC)C2)[nH]1` (stereo unspecified), the “Percent Effect” value was -26.8%. For `CCC(=O)N1CCC(NC2CCCC2)C1` (stereo unspecified) the value was -2.557%; for `CC(=O)N1CCCC(C(=O)NCc2noc(Cc3ccccc3)n2)C1` (stereo unspecified), 10.7%; for `O=C(O)c1coc(COc2cccc(F)c2)n1`, 4.925%. Regarding `O=C(Cn1cc(C2CC2)nn1)NC(c1ccc(Cl)cc1)C1CC1` (stereo unspecified), the “Percent Effect” value was -3.06%.

For `COc1cc(OC)c(CNC(=O)NCc2ccc(C#N)cc2)c(OC)c1`, the “Percent Effect” value is recorded as 1.359%.

As for `O=C(c1cncs1)N1CCOCC(Cc2ccncn2)C1` (stereo unspecified), the “Percent Effect” value is 102.2%.

With `Cc1ccc2cccc(S(=O)(=O)N(C)CC3CCN(C)CC3)c2n1`, the “Percent Effect” value stood at 117.6%. `Cc1ccc(OCCCNC(=O)C2(C)CC(=O)N3C=CC=CC3=N2)cc1` (stereo unspecified): the “Percent Effect” value was determined as 121.9%. For `Cn1nc(C2CN(S(C)(=O)=O)C2)c2nccnc21` the value was 134.2%; for `CCn1c(CN2CCOC(Cn3cccn3)C2)nc2c(F)cccc21` (stereo unspecified), -12.64%. For `C[C@@H]1CN(Cc2ccccc2)CCN1C(=O)NCc1nccs1` the value was -1.817%; for `CSc1ccc(NCC(=O)NC(=O)NCC(F)(F)F)cc1F`, 2.815%; for `Cc1nn(Cc2ccc(C(=O)NCCCN3CCCC3=O)o2)c(C)c1Br`, 118.7%.

`NC(=O)c1nc2c(s1)CCN(Cc1ccccc1)CC2.O=C(O)C(F)(F)F`: the “Percent Effect” value is -10.1%. For the compound `Cc1ccccc1CN1CCOC(c2nccc(CN(C)C)n2)C1` (stereo unspecified), the “Percent Effect” value came out at 127.2%. For `CCc1nc(CN(C)C(=O)NCc2cccc(NC(C)=O)c2)cs1` the value was -8.024%; for `Cc1ccc(C(=O)N2CCCC(CNS(=O)(=O)C(C)C)C2)cc1` (stereo unspecified), -19.42%; for `CN1CCCN(C(=O)c2cnsn2)c2cc(Cl)ccc21`, 103.8%. In the case of `Cc1nc(CN2CCCC(N(C)Cc3cnc(C)s3)C2)no1` (stereo unspecified), the “Percent Effect” value is on record as 2.952%. The value for `CC(C)CC(=O)N1CC(=O)c2sc(NC3CCCCC3)nc2C1` was 104.9%. The value for `COCCC(=O)N1CCC2(CC1)CC(c1ccccc1)CN(C)C2` (stereo unspecified) was 9.484%; that for `CCc1ccc(CN2CC[C@H]3C[C@H](c4nnc(C)[nH]4)O[C@@H]3C2)o1.O=C(O)C(F)(F)F` was -6.047%; that for `CCOCCCNc1nc(O)cc(C2CC(=O)N(C)C2)n1` (stereo unspecified) was -9.932%. For `Cc1cnn(C2CCCN(C(=O)c3sccc3C#N)C2)c1` (stereo unspecified) the value was 1.519%; for `O=C(NCc1cccs1)NCC1(O)CCc2ccccc2C1` (stereo unspecified), -8.141%; for `Cc1ccc(NC2CCN(C(=O)CCNS(C)(=O)=O)CC2)nn1`, -0.08742%. As for `CN(C)c1cccc(C2CCN(C3COCC3O)CC2)n1` (stereo unspecified), the “Percent Effect” value was 145.5%. For `Cc1cccc(C(C(=O)NCC2(O)CCCCC2)N(C)C)c1` (stereo unspecified) the value was -2.512%; for `CC(C)C(NCc1ccc(Cn2cncn2)cc1)c1ccc(F)cn1` (stereo unspecified), 90.96%.

As for `CS(=O)(=O)N1C[C@@H]2CCN(C(=O)c3ccco3)[C@@H]2C1`, the “Percent Effect” value is given as -6.962%.

Consider `CC1CCN(CC(O)CN2CCn3c(nnc3C3CC3)C2)CC1` (stereo unspecified), for which the “Percent Effect” value came out at -2.379%. For `CCCN(C)CC1CCN(c2ccc(Br)c(C)n2)C1` (stereo unspecified) the value was -15.16%. The value for `C=C(C)COc1cccc(CNC(CC(C)C)c2ncnn2C)c1` (stereo unspecified) was -17.42%. For `NC(=O)CC1c2cccnc2C(=O)N1Cc1ccccc1` (stereo unspecified) the value was 97.87%; for `CN(C)C1(CNc2nccc(-c3cnn(C)c3)n2)CCSC1` (stereo unspecified), 0.386%. With `CC(C)c1cc(C(=O)NC2CCN(CC(N)=O)CC2)nn1C(C)(C)C`, the “Percent Effect” value is on record as 128%.

For the compound `CCN(Cc1nc(C(C)C)no1)Cc1cccs1`, the “Percent Effect” value is 12.81%. The value for `Cc1ccc(C2CN(C(=O)NCc3nnc4ccccn34)CCO2)o1` (stereo unspecified) was -6.842%.

For the compound `C=C(C)Cn1nnc(C2(NC(=O)c3ccccc3)CCCC2)n1`, the “Percent Effect” value was determined as -0.5972%. With `COc1ccnc(N2CCN(C(=O)CCc3cnn(C)c3)CC2)n1`, the “Percent Effect” value is recorded as 36.6%. For `CCc1nc(CC)n(CC(=O)N(CC)CC)n1` the value was -1.582%; for `CCCN(CCc1ccccn1)C(=O)Cn1cc(C)cn1`, 98.5%.

As to `Cl.O=C(NCCn1nc(C2CCNC2)c2cccnc21)C1CC1` (stereo unspecified), the “Percent Effect” value was determined as 104.4%.

As for `Cc1oc(C)c(C(=O)NCc2ccccc2S(=O)(=O)N(C)C)c1C`, the “Percent Effect” value came to -1.431%. For the compound `COCCn1ccnc1CN(Cc1ccccn1)CC(C)C`, the “Percent Effect” value was -12.4%. For `CCS(=O)(=O)N1CCc2ncnc(OC)c2CC1` the value was 0.7096%; for `CCC(CC)CN1CCC(n2cc(C3CCCC3)nn2)CC1`, 4.235%. For `CC(C)N1CCCC(C(=O)NC(C)(C)c2nnc(N)s2)C1` (stereo unspecified) the value was -13.81%.

Turning to `Cc1nn(C)c(N(C)C)c1CNCC(O)COc1ccc(F)cc1` (stereo unspecified), the “Percent Effect” value came to -24.06%. In the case of `CN1CCC(Cc2noc(CC3CC3)n2)CC1`, the “Percent Effect” value is 7.965%. For `CC(NC(=O)NCCN1CCCCCC1=O)c1ccc(Cl)s1` (stereo unspecified) the value was -4.831%; for `Cc1cncc(CN2CC[C@@](O)(CNC(=O)c3c[nH]cn3)[C@H](O)C2)c1`, 108.4%. In the case of `Cc1nn(CC(=O)n2cccn2)c(C)c1I`, the “Percent Effect” value is 112.6%. For `Cc1ccc(C2CC(=O)NCc3nc(N)sc32)cc1C` (stereo unspecified) the value was 0.1432%. For `Cc1ccsc1C(=O)N1CCc2ncc(CN3CCCC3)n2CC1.O=C(O)C(F)(F)F` the value was -31.81%; for `Cc1cc(C(=O)NCC2COCc3c(C)nnn3C2)no1` (stereo unspecified), -12.47%. On to `CC(Cn1cncn1)NC(=O)NCC(C)(C)Cc1ccccc1` (stereo unspecified), for which the “Percent Effect” value is -14.88%.

As to `CC(C)N1CCCC2(CCN(C(=O)CCCn3cccn3)C2)C1=O` (stereo unspecified), the “Percent Effect” value is on record as -14.27%. As to `CC(C)CCN1CC2(CCN(C(=O)C3(C)CC3)CC2)OC1=O`, the “Percent Effect” value is 1.386%. The value for `O=C(c1ccccn1)N1CCc2ncnc(N3CCOCC3)c2CC1` was -1.06%; that for `CCCn1nc2c(cc1=O)CN(CC(=O)Nc1cc(C)no1)CC2` was -28.4%.

In the case of `COc1cccc(-c2nc(CNCc3cccnc3)cs2)c1`, the “Percent Effect” value is 6.915%. For `CC(C)CN1CCC2(CCN(Cc3nccs3)CC2)C1=O.O=C(O)C(F)(F)F` the value was 1.148%; for `COCC1c2nnn(C)c2CCN1C(=O)Cc1ccccn1` (stereo unspecified), 111.4%.

For the compound `CC(NC(=O)NCc1ccccn1)c1cccs1` (stereo unspecified), the “Percent Effect” value came to 95.38%.

In the case of `CCCNC(=O)Nc1ccn(CCCOC)n1`, the “Percent Effect” value was -11.06%. Regarding `CC(C)N1CCOC(CC(=O)N2CC(c3ccncc3)C2)C1` (stereo unspecified), the “Percent Effect” value is given as 103.1%. On to `O=C(NC1CCC1)c1n[nH]c2c1CNCC2`, for which the “Percent Effect” value turned out to be -9.631%. `CC(Cn1cncn1)NC(=O)Nc1ccc(F)cc1OCC1CC1` (stereo unspecified): the “Percent Effect” value is on record as 4.941%.

With `CNC1CCCN(Cc2noc(C3CC3)n2)C1.Cl` (stereo unspecified), the “Percent Effect” value was -6.036%. For `CN1CCO[C@@H]2CN(C(=O)NCc3cccc(F)c3)CC[C@@H]2C1` the value was 89.36%; for `Cc1cn2c(n1)C(CNCc1ccc(C)s1)CCC2` (stereo unspecified), 5.575%. For `Cn1nc(C(=O)N2CCSCC2)cc1NC(=O)c1ccccc1` the value was 96.7%; for `O=C1CCCCN1CC(=O)N1CCCC(c2ccccc2)C1` (stereo unspecified), -3.382%; for `CCN(Cc1cccc(Cl)c1)Cn1nc(C)c2c(C)onc2c1=O`, 4.514%. The value for `NC(=O)c1noc(Cn2ccc3ccccc3c2=O)n1` was -17.09%. Consider `O=C(O)C(F)(F)F.O=C(O)C(F)(F)F.O=C(O)C(F)(F)F.c1coc(CN2C[C@@H]3OCCN(CCN4CCCC4)[C@@H]3C2)c1`, for which the “Percent Effect” value was -5.292%. Consider `c1c[nH]c2nc(C3CCNC3)nc-2c1` (stereo unspecified), for which the “Percent Effect” value stood at 89.57%. Turning to `O=C(NCCNc1ccc(C(F)(F)F)cn1)c1ccoc1`, the “Percent Effect” value is recorded as 28.2%.

`COc1cccc(CN2CCN(C(=O)Nc3nc(C)ns3)CC2=O)c1`: the “Percent Effect” value was -7.215%. Consider `COc1ccc2c(c1)CN(C)C(=O)CCN2CC(O)C(F)(F)F` (stereo unspecified), for which the “Percent Effect” value worked out at 104.6%. The value for `O=C1NC2(Cc3ccccc31)CN(CC1CCNC1)C2` (stereo unspecified) was 109.8%; that for `CCC(CO)N(Cc1ccccn1)C(=O)c1ncccc1C` (stereo unspecified) was -0.3576%.

For the compound `Cn1nccc1CCC(=O)N1CCCC(Cc2cccnc2)C1` (stereo unspecified), the “Percent Effect” value was found to be 92.49%. For `CCN1CCN(C)C(=O)C12CCN(Cc1cccc(C)c1)CC2.O=C(O)C(F)(F)F` the value was -18%; for `CN(C)C(=O)N1CCc2c(nnn2C)C1COCC1CC1` (stereo unspecified), -5.702%.
